Compound activity from PubChem BioAssay.
Rows were chosen to be rich in hits. Some 3% of all compounds tested hit in one or more screens of this group.
VDR inh – vitamin D3 receptor (human) inhibition; Potency, µM, for inactives: max response, negative = inhibition, usual class: inhibitors; 400,000 tested, 0.93% active; AID 504847; VDR-SRC2-3 peptide fluorescence polarization, 2 h; P11473
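FP read-out; VDR + SRC2-3 coactivator peptide; 23 nl compound by pintool; 2 h RT incubation; reagents held at 4 deg C, protected from light.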
ALOX12 inh – blocks human arachidonate 12S-lipoxygenase; P18054; purified 12hLO, xylenol orange hydroperoxide absorbance; Potency, µM (top dose mostly 108 µM), without a hit: top-dose activity change, negative = inhibition, hits mostly inhibitors; 580,000 tested, 1.1% active; AID 1671190
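Purified human 12hLO at 150 nM in 25 mM Hepes, 0.01% Triton X-100, pH 7.0, preincubated 15 min at room temperature with compound. Reaction started with 40 uM arachidonic acid, 30 min at room temperature. Hydroperoxide measured by Fe-xylenol orange, 573/405 nm absorbance ratio.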
PLK1 PBD block – PLK1 (human) polo-box domain binding inhibition. P53350. Plk1 PBD binding of FITC phosphopeptide, fluorescence polarization. Potency, µM, without a hit: max response, negative = inhibition, hits mostly inhibitors. 360,000 tested, 2.8% active; further: series mostly up to about 57 µM; nearly all actives have a fitted effect of over 65% in size
Target sequence (P53350 whole entry, looked up, the tested form may be a part): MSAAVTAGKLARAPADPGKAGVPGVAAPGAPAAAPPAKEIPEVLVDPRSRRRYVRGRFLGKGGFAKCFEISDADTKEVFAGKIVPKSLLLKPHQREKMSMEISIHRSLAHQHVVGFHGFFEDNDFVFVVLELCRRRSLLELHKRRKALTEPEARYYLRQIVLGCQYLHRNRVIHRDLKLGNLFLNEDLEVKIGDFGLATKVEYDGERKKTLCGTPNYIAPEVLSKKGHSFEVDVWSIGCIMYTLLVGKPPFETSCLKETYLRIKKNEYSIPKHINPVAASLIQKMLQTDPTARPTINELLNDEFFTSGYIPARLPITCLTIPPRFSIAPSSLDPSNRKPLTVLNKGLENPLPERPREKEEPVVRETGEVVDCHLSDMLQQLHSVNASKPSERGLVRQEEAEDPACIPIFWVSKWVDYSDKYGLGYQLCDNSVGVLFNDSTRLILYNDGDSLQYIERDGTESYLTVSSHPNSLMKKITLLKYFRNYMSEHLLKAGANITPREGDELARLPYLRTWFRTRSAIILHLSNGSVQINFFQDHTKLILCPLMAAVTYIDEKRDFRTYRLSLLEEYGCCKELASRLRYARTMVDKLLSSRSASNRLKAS
KAT2A inh – GCN5L2 (KAT2A) acetyltransferase inhibition. Q92830. GCN5L2 HAT assay, ThioGlo1 CoA-SH fluorescence. Potency, µM (titrated, usually from 58.9 µM), inactives show top-dose activity change, negative = inhibition, hits mostly inhibitors. 390,000 tested, 0.21% active. AID 504327
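GCN5L2 (20 nM) in 50mM HEPES pH 7.5, 0.1mM EDTA, 0.01% Tween-20 preincubated 15 min with compounds at room temperature. Reaction started with H3(1-25) 75uM, acetyl-CoA 70uM, ThioGlo1 50uM; CoA-thiol fluorescence (Ex340/Em540) read at 0 and 20 min.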
TbPYK inh – confirmation of Trypanosoma brucei pyruvate kinase inhibitors. shares compounds with PLK1 PBD block. recombinant TbPYK, Kinase-Glo ATP luminescence. Potency, µM (titrated, usually from 76.9 µM), for inactives: top-dose activity change, negative = inhibition, usual class: inhibitors. 890 tested, 67% active. AID 720569; further: nearly all actives have a fitted effect of over 70% in size
TbPYK ADP-Glo – orthogonal confirmation of Trypanosoma brucei pyruvate kinase inhibitors. 890 tested, 62% active. recombinant TbPYK, ADP-Glo luminescence, 60 min. AID 720584. shares compounds with PLK1 PBD block. Potency, µM (top dose mostly 76.9 µM), without a hit: top-dose activity change, negative = inhibition, hits mostly inhibitors; further: nearly all actives have a fitted effect of over 75% in size
An asterisk follows results filed as active. The call rests on the fitted dose curve; in most records, active means well fitted curve in the direction sought with a large enough effect; inconclusive means small, poorly fitted or top-dose-only effect, or another doubt; inactive means no such curve, though single readings can be large; an effect the other way counts as inactive or inconclusive. On the % scale 0 is the no-effect control and ±100 the full control effect; potency means the concentration at half of the fitted maximal effect.

S=C(NCCc1ccc(Cl)cc1)NCc1ccco1 was read as VDR inh -5.4%, ALOX12 inh inconclusive, PLK1 PBD block -20.4% and KAT2A inh -9.9%.
Screening CCc1cccc(NC(=O)CSC2=NS(=O)(=O)c3ccccc32)c1 returned VDR inh 12.6µM*, ALOX12 inh inconclusive, PLK1 PBD block 10.6µM*, KAT2A inh -2.2%, TbPYK inh 17.8µM* and TbPYK ADP-Glo 17.8µM*.
O=c1nccc(N/N=C/c2ccccc2O)[nH]1 was read as VDR inh -18.4%, ALOX12 inh 4.1%, PLK1 PBD block inconclusive, KAT2A inh -1.8%, TbPYK inh inconclusive and TbPYK ADP-Glo 4.0%.
CCOC(=O)C1=C(C)N=c2s/c(=C/c3cccc([N+](=O)[O-])c3O)c(=O)n2C1c1cc(OC)c(OC)c(OC)c1 (stereo not given) was read as VDR inh inconclusive, ALOX12 inh inconclusive, PLK1 PBD block 26.7µM*, KAT2A inh 4.4%, TbPYK inh 31.6µM* and TbPYK ADP-Glo inconclusive.
`O=C1S/C(=C/c2ccc(N3CCOCC3)o2)C(=O)N1Cc1c(F)cccc1Cl` gave VDR inh 79.4µM*, ALOX12 inh 28.2µM*, PLK1 PBD block 42.6%, KAT2A inh -12.8%, TbPYK inh inconclusive and TbPYK ADP-Glo 39.8µM*.
`O=C(CCCCn1c(=S)[nH]c2ccsc2c1=O)NCc1ccc2c(c1)OCO2` gave VDR inh -15.0%, ALOX12 inh inconclusive, PLK1 PBD block -27.3%, KAT2A inh -18.8%, TbPYK inh 0.355µM* and TbPYK ADP-Glo 1.12µM*.
O=S(=O)(NCCC(c1ccc(F)cc1)c1ccco1)c1ccccc1 (stereo not given) was read as VDR inh inconclusive, ALOX12 inh -23.7%, PLK1 PBD block 21.2µM*, KAT2A inh -9.2%, TbPYK inh -3.1% and TbPYK ADP-Glo -5.3%.
For COCCNC(=O)c1ccc(OC2CCN(CCC(C)c3ccc(C)o3)CC2)c(Cl)c1 (stereo not given) the results were ALOX12 inh 44.2%.
Screening Cc1c(C(=O)OC2CCC(C)CC2)[nH]c2c1C(=O)CC(c1ccc(N(C)C)cc1)C2 (stereo not given) returned VDR inh -4.2%, ALOX12 inh -3.7% and KAT2A inh -2.0%.
Cc1cc(C2=NNC(=Nc3ccccc3)SC2)c(C)n1C was read as VDR inh -8.5%, ALOX12 inh 14.1µM*, PLK1 PBD block -5.0%, KAT2A inh -4.1%, TbPYK inh inconclusive and TbPYK ADP-Glo 14.1µM*.
Screening CC(=O)c1cccc(NC(=O)CCSC2CCc3ccccc3NC2=O)c1 (stereo not given) returned ALOX12 inh 27.9%.
For CC1(C(=O)NCCC(F)(F)F)Cc2c(-c3cccc(C(N)=O)c3)ccnc2O1 (stereo not given) the results were ALOX12 inh -4.0%, PLK1 PBD block -11.7%, TbPYK inh 5.9% and TbPYK ADP-Glo -1.6%.
`Cc1ccc(SC(=O)c2ccccc2)cc1` gave ALOX12 inh 36.8%.
`Cc1csc(N=Nc2ccc(N(C)C)cc2)[n+]1[O-]` gave ALOX12 inh 98.6%, PLK1 PBD block -2.0%, TbPYK inh 17.8µM* and TbPYK ADP-Glo 12.1%.
`Cc1nc2scc(-c3cccs3)c2c(=O)[nH]1` gave VDR inh -2.5%, ALOX12 inh -12.4%, PLK1 PBD block inconclusive and KAT2A inh -4.4%.
Screening COc1ccc2nc(Nc3sc4c(c3C(N)=O)CCCC4)sc2c1 returned VDR inh inconclusive, ALOX12 inh 22.4µM*, PLK1 PBD block inconclusive, KAT2A inh -9.8%, TbPYK inh 6.31µM* and TbPYK ADP-Glo 7.94µM*.
Screening CN1C(=O)C2(C(C#N)=C(N)Oc3n[nH]c(-c4ccc(Cl)cc4)c32)c2ccccc21 (stereo not given) returned VDR inh -5.2%, ALOX12 inh -1.4%, PLK1 PBD block -0.6% and KAT2A inh -4.6%.
Screening COc1ccc(Cl)cc1NC(=O)C(=O)c1cn(CC(=O)N2CCOCC2)c2ccccc12 returned ALOX12 inh 16.5%.
`CC(Nc1ccc(N2CCOCC2)cc1)C(=O)N1c2ccccc2CC1C` (stereo not given) gave VDR inh -11.4%, ALOX12 inh inconclusive, PLK1 PBD block -0.3%, KAT2A inh -7.8%, TbPYK inh 3.16µM* and TbPYK ADP-Glo 7.08µM*.
CCOC(=O)c1ccc(N2CSC3=C(C#N)C(c4cccs4)CC(=O)N3C2)cc1 (stereo not given) was read as VDR inh 89.1µM*, ALOX12 inh 17.8µM*, PLK1 PBD block -22.2%, KAT2A inh inconclusive, TbPYK inh inconclusive and TbPYK ADP-Glo inconclusive.
